Shown is part of a subset that was picked to be rich in hits.
RORgamma inh: blocks mouse ROR gamma transcriptional activity; Drosophila S2 Gal4-RORgamma UAS-luciferase reporter, 20 h; 5.4% of 310,000 active; AID 2551; Potency, µM (titrated, usually from 53.6 µM), usual class: inhibitors; P51450; note: nearly all actives have a fitted effect of over 60% in size
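Luciferase reporter read in Schneider cells carrying Gal4-RORγ (mouse) and UAS-Photinus luciferase; cells given compound 1 h before 700 uM copper sulfate induction, then incubated 20 h at ambient temperature.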
a7 integrin act: activates integrin-mediated alleviation for muscular dystrophy; alpha7betagal myoblasts, beta-gal FDG fluorescence, 48 h; Potency, µM (doses to about 38.3 µM), hits mostly activators; 0.064% of 350,000 active; AID 624291; note: nearly all actives have a fitted effect of over 60% in size
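alpha7betagal+/- myoblasts (passage 13, 250/well) treated 48 h at 37C with compounds at 1:260 dilution of DMSO stock. Lysed, then beta-galactosidase activity read as FDG fluorescence (ex 480/em 540) after 30 min, with pre-read for autofluorescence.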
Giardia kill: kills Giardia lamblia; 0.15% of 340,000 active; activity change, % at 7.66 µM, hits read low; Giardia lamblia trophozoite viability; AID 540267; in the data active = activity change below about -80%; inconclusive = between about -30% and that limit;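 note: parasites exposed to compound for two days anaerobically before the ATP read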
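Trophozoites 100 cells/well + cpd; 48 hrs, 37 deg C, anaerobic. ATPLite 1-Step added, 15-30 min RT, luminescence read (ATP-based viability).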
VP16 counter: Gal4-VP16 reporter inhibition counter-screen; Drosophila S2 Gal4-VP16 UAS-luciferase, luminescence, 20 h; Potency, µM (highest dose often 53.6 µM), actives largely listed as inhibitors; 3.5% of 310,000 active; AID 2546;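 note: Gal4-VP16 expression switched on by copper sulfate through the metallothionein promoter; nearly all actives have a fitted effect of over 50% in size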
ERG-DNA inh: ERG Ets/DNA interaction inhibition | 0.028% of 370,000 active | AID 624246 | P11308 | fluorescence polarization, His-ERG Ets domain / labelled DNA | Potency, µM (highest dose often 76.9 µM), usual class: inhibitors; active = well fitted inhibition curve with a large enough effect in the polarisation, with a control signal flat; inconclusive = small, poorly fitted or top-dose-only effect, or effect the other way, or a change in a side signal; inactive = no such curve, though single readings can be large or run the other way; the % refers to the polarisation;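 note: polarization taken with two DNA probes labelled with fluorescein and Texas red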
Target sequence (P11308 whole entry, looked up, the tested form may be a part): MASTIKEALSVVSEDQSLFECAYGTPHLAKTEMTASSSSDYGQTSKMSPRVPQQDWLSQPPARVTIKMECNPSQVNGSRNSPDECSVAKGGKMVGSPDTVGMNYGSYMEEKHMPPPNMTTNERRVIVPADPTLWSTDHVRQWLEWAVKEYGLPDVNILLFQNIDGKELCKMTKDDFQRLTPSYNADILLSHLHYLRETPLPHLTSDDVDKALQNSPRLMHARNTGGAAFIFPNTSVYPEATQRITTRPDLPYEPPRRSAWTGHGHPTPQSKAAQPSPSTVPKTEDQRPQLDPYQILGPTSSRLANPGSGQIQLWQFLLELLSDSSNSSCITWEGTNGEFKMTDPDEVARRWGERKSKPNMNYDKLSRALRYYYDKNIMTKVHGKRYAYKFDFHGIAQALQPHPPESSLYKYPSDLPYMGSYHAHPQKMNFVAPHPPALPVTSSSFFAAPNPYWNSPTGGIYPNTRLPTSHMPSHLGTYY
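His-tagged ERG Ets domain (1 uM in the protein solution; 300mM KCl, 50mM Tris-HCl, 1mM EDTA, 1mM DTT, pH 7.5) received compound, then a probe mix of 5 nM fluorescein-DNA and 100nM Texas-615-DNA. Fluorescence polarization was read for both dyes.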
Hits are given with their value; 0 = inactive; ? = inconclusive; - = no result shown; [ ] = another dose, or the depositor's remark. Unless noted, calls come from the whole dose curve; as a rule, active = well fitted curve in the direction sought with a large enough effect; inconclusive = small, poorly fitted or top-dose-only effect, or another doubt; inactive = no such curve, though single readings can be large; an effect the other way counts as inactive or inconclusive.

SMILES	RORgamma inh	a7 integrin act	Giardia kill	VP16 counter	ERG-DNA inh
O=C(COc1ccc(Cl)cc1)Nc1nnc(C2=COCCO2)o1	12.6µM	0	0	0	0
O=Cc1cn(CCC(=O)O)nc1-c1cc2ccccc2o1	0	?	0	?	0
NCCCN(Cc1ccc(Cl)cc1)c1ccc(Br)cn1	-	-	0	-	-
Cc1ccccc1NC(=S)NCc1ccco1	13µM	0	0	?	0
COc1cccc(-c2n[nH]c(=S)n2Cc2ccco2)c1	16µM	0	0	?	0
CCC(=O)N1c2ccccc2CC1C(=O)NCCCN1CCN(c2ccccc2)CC1 (centres undefined)	-	-	-	-	0
COc1ccc(CCN(C)C(=S)Nc2ccc(SC(F)F)cc2)cc1OC	20µM	0	0	?	0
Cc1ccccc1-c1ccc2ncnc(NCCN3CCOCC3)c2c1	?	-	-	0	-
CC(C)(C)NC(=O)C(c1ccc(-c2ccccc2)cc1)N(C[C@H]1CC[C@@H]([C@@H]2CC[C@H](CO)O2)O1)C(=O)c1ccccc1F (some centres undefined)	-	0	0	-	0
Cc1ccc2c(CN(C)Cc3ccccc3)cc(=O)oc2c1C	?	0	0	0	35µM
CCOC(=O)c1sc(NC(=S)NC(=O)c2ccc(OC)cc2)nc1C	6.31µM	0	0	5.01µM	0
S=C(NCc1cccs1)Nc1ccc(Br)cc1Cl	?	?	0	0	0
COc1cccc(/C=C/C(=O)c2cccc([N+](=O)[O-])c2)c1	0	0	0	4.5µM	0
COc1cccc(Cn2c(=O)c(-c3cn(C)c4ccccc34)nc3cncnc32)c1	0	-	-	0	-
Fc1ccccc1-c1cc2ncccc2cn1	-	0	0	-	0
CCCCCCCCN	0	-	-	0	-
NS(=O)(=O)c1ccc(CCNC(=O)CSc2nc3ccccc3c(=O)n2CCC(=O)N2CCCCC2)cc1	0	0	0	0	0
COc1ccc2oc(CS(=O)c3ccccc3)c(C(=O)O)c2c1 (centres undefined)	0	13µM	0	0	0
COc1ccc(C(C(=O)Nc2ccc(C(C)C)cc2)N(C)C(=O)c2ccc(=O)[nH]c2)cc1 (centres undefined)	18µM	0	0	0	0
COC(=O)c1sc(NC(=S)NC(=O)c2ccccc2C)nc1C	6.31µM	0	0	15.8µM	0
CC(=O)N/N=C/c1cc(C(C)(C)C)cc(/C=N/NC(C)=O)c1O	2.82µM	0	0	14.1µM	0
CC(=O)Nc1cccc(NC(=O)c2ccco2)c1	0	0	0	0	0
C=CCSc1n[nH]c(-c2ccc(OCCCC)cc2)n1	8.9µM	0	0	8.9µM	0
Cc1ccc(S(=O)(=O)CCC(=O)c2ccc(O)cc2O)cc1	14µM	0	0	?	0
CCCCCCCCCCCCCCCCOC[C@H](COP(=O)([O-])OCC[N+](C)(C)C)OC(=O)NC	0	-	-	0	-
SMILES	RORgamma inh	a7 integrin act	Giardia kill	VP16 counter	ERG-DNA inh
COc1ccc(OCc2cc(C(=O)N3CCCC(CO)C3)no2)c2ccccc12 (centres undefined)	0	?	0	0	0
CC1CCN(S(=O)(=O)c2ccc3nc(Nc4cccc(F)c4)ccc3c2)CC1	-	-	-	-	0
CC1=NOC(=O)/C1=C/c1ccc(O)c(Cl)c1	11µM	0	0	16µM	0
O=C(O)c1ccc(/C=N/NC(=S)NC2CCCCC2)cc1	0	0	0	0	0
COC(=O)C(NS(=O)(=O)CCl)C(C)C (centres undefined)	0	-	0	0	-
O=C(CP(=O)(c1ccccc1)c1ccccc1)N/N=C/c1cc(Br)cc(Br)c1O	1.12µM	0	0	2.51µM	0
COc1ccc(NC2=C3CC(C)CC=C3N(c3ccc(OC)cc3)C2=O)cc1 (centres undefined)	0	0	0	0	0
Cc1cccc(/C=C2\CCC(=C3SCCCS3)C2=O)c1	0.28µM	0	?	3.5µM	0
Cc1ccc(NC(=S)N2CCCCC2)cc1C	4.5µM	0	0	?	0
O=C(N/N=C/C=C/c1ccccc1)c1ccc(Br)cc1	3.2µM	0	0	4.5µM	0
NNC(=S)NCc1ccc2c(c1)OCO2	7.9µM	0	0	8.9µM	0
Cc1ccc(NC(=S)NCCc2ccccc2)nc1	0.501µM	0	0	5.01µM	0
COc1cccc(/C=N\n2c(C)nnc2C)c1OC	0	0	0	0	0
CC(=O)Nc1ccc(N=Cc2c(O)c(C(=O)Nc3ccccc3)cc3ccccc23)cc1	0	0	0	0	0

Screening data from PubChem BioAssay.
